# In PubChem BioAssay AID1508636 (National Center for Advancing Translational Sciences (NCATS), 2021):
# Results filed as inconclusive are left out. A call without a number means that no potency is given here. Calls of active or inactive are those of the source. The call rests on the fitted dose curve; in most records, active means well fitted inhibition curve with a large enough effect; inconclusive means small, poorly fitted or top-dose-only effect; inactive means flat fitted curve, though single readings scatter. *1 amine or outer side, *2 acyl side, *3 side chain or, on linkers, in order; H or OH if unused. Where a SMILES comes first, the peptide text is derived from it. [ ]: non-standard residue; d: D form. X1 = O=C([C@@H](CC(O)CCl)O[*:1])[*:2]; aIle = CC[C@@H](C)[C@H](N)C(=O)O; NMeV = CN[C@H](C(=O)O)C(C)C; NMeA = CN[C@@H](C)C(=O)O; βAla = NCCC(=O)O
# Target: ATP-dependent translocase ABCB1 (Homo sapiens) (UniProt P08183)
# Assay: qHTS for characterization and localization of zebrafish homologs of the human ABCB1 multidrug transporter: P-gp overexpressing MDR-19 cells
# Text: The zebrafish has emerged as a potential model to study the blood-brain barrier (BBB) given its similarities with mammalian systems. However, little information has been available with regard to homologous ATP-binding cassette transporters expressed at the zebrafish BBB. Two transporters that are highly expressed at the human BBB are P-glycoprotein (P-gp, encoded by the ABCB1 gene) and ABCG2 (encoded by the ABCG2 gene). In this study, we focus on characterization of P-gp homologs in the zebrafish, which has two genes that are homologous to human ABCB1 - abcb4 and abcb5. We generated stably-transfected cell lines to determine their substrate specificities. […] Zebrafish abcb4 also colocalized with claudin 5 expression in brain endothelial cells.
# A high-throughput screen was performed as previously described on empty vector transfected cells, P-gp-overexpressing MDR-19 cells and cells transfected with full-length zebrafish abcb4 (ZF Abcb4) or abcb5 (ZF Abcb5). Briefly, cells were plated into 1536-well plates at a density of 500 cells/well in 5 uL media. […] CellTiter-Glo reagent (Promega) was dispensed into the wells, incubated for 5 min and luminescence was read on a ViewLux instrument (Perkin-Elmer). […]
# ATP-dependent translocase ABCB1 (Homo sapiens), sequence (P08183 whole entry, looked up): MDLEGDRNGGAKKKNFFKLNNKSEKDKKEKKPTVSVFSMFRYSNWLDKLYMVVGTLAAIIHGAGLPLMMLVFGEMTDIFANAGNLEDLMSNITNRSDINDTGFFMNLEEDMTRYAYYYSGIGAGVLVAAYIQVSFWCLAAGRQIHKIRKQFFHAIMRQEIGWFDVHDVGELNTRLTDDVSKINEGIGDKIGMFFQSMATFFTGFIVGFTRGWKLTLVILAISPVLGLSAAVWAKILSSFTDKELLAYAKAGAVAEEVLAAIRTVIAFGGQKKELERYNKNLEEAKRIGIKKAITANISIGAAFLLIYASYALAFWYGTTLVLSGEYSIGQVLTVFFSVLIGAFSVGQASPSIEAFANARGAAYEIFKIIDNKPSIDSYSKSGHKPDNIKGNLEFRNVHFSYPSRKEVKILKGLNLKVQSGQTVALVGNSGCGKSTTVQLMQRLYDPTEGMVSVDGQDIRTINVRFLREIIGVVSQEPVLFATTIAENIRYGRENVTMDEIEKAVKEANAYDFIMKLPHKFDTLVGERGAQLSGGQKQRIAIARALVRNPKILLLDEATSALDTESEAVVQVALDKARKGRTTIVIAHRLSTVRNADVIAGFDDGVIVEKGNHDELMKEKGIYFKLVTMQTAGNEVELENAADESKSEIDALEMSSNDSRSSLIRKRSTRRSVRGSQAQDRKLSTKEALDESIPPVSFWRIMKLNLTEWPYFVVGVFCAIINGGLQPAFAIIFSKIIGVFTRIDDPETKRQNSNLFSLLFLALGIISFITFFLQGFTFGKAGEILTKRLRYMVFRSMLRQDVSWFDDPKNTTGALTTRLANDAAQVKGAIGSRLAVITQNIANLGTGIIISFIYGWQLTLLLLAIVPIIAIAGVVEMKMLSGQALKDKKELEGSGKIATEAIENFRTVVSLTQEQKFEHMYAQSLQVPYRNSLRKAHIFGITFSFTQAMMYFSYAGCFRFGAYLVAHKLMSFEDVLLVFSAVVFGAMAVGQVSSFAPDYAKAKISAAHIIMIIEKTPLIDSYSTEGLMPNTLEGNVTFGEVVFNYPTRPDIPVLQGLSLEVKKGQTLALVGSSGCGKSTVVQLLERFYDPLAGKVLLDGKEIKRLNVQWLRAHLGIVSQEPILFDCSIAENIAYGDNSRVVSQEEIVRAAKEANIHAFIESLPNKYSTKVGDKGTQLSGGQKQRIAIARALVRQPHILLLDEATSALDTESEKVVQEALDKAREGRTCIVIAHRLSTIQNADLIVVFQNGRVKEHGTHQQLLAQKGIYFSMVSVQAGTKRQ
row,Compound,Potency
1,C[C@@H]1[C@@H](CC(C[C@H]2O[C@@H]3O[C@]4(C)CC[C@@H]5[C@H](C)CC[C@@H]([C@H]2C)[C@@]35OO4)C[S+](=O)([O-])c2ccc(COC(=O)N(C)C)cc2)O[C@@H]2O[C@]3(C)CC[C@H]4[C@H](C)CC[C@@H]1[C@@]24OO3 (some centres not stated),1320 nM (active)
2,CC[C@@H](C)[C@@H]1NC(=O)[C@@H]2CCCN2C(=O)[C@@H](CC(O)CCl)OC(=O)CCNC(=O)[C@H](C)N(C)C(=O)[C@H](C(C)C)N(C)C1=O (some centres not stated) (cyclo([NMeA][βAla][X1]P[aIle][NMeV])),inactive
